Results from the supplement of paper PMC8728848.
The entries come from a sample that favours the strongest signals as a whole.

tested on: Fuc(a1-2)Gal(b1-4)[Fuc(a1-3)]GlcNAc; test: glycan array binding signal (z-score within array); higher = stronger binding; conditions: glycan notation: IUPAC condensed, linker removed
Method in brief: (§1)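 The binding signal is a Z-score computed within each array and averaged over linkers. Arrays of the same protein sequence at different concentrations or buffers were also averaged together. Data originate from 3228 arrays in the Consortium for Functional Glycomics database, kept only where the protein sequence was available.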

PILRb (Mus musculus), Q2YSF2, sequence (Q2YSF2 entry or part of it): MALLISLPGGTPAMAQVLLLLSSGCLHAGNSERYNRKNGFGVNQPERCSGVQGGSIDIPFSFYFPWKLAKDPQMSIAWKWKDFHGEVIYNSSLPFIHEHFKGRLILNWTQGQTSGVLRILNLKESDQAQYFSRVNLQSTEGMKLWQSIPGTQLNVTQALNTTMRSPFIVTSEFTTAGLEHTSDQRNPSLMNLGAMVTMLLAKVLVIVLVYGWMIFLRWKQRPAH
PILRa (Mus musculus), Q2YSF3, sequence (Q2YSF3 entry or part of it): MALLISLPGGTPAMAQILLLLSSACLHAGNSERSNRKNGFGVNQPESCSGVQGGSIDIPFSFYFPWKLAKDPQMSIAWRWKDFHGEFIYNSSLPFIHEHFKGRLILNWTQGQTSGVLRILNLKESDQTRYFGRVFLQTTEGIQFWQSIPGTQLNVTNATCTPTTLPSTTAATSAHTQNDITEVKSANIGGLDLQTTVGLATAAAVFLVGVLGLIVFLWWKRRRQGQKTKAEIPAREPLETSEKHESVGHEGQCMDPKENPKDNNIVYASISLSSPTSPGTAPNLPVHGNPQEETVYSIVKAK
Avaren (Actinomycete K97), sequence (chain, as listed by the source): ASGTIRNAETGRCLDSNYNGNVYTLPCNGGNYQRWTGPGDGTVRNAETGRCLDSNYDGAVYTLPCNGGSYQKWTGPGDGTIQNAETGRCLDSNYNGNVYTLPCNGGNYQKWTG
Neurocan (Homo sapiens), O14594, sequence (O14594 other isoform, or with tags, fused parts or gaps): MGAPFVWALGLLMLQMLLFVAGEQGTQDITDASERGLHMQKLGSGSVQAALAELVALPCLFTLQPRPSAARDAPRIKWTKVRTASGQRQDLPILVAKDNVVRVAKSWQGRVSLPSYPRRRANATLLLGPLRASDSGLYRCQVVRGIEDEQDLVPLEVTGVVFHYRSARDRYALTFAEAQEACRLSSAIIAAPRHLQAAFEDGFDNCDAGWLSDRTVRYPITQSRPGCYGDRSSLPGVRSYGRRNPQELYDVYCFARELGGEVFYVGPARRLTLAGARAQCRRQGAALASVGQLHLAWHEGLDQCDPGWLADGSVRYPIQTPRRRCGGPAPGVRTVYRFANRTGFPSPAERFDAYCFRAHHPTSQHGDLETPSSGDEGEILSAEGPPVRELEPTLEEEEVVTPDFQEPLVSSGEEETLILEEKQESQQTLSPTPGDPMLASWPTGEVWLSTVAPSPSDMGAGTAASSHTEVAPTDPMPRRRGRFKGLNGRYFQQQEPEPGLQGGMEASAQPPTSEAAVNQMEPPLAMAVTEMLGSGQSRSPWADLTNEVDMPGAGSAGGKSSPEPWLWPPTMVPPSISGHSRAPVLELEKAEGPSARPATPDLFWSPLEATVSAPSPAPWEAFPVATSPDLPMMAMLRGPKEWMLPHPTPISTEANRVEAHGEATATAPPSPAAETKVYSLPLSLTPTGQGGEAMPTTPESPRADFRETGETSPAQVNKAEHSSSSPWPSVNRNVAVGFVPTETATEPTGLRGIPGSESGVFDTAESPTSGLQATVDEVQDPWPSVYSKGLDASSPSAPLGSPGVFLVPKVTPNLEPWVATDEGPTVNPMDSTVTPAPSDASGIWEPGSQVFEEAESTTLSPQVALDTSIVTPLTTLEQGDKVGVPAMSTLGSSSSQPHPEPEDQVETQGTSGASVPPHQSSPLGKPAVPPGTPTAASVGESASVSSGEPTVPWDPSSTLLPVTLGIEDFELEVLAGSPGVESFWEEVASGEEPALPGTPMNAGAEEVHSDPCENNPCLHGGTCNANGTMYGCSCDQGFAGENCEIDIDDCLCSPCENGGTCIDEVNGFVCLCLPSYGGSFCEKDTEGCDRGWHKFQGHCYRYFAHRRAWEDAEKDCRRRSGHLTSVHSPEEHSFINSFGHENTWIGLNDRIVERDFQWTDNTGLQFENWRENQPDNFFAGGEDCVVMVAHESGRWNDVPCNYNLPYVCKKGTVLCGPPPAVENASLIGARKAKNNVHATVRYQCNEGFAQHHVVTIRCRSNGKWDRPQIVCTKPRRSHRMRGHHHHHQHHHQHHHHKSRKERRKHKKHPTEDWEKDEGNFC
CHI3L1 (Homo sapiens), P36222, sequence (P36222 whole entry): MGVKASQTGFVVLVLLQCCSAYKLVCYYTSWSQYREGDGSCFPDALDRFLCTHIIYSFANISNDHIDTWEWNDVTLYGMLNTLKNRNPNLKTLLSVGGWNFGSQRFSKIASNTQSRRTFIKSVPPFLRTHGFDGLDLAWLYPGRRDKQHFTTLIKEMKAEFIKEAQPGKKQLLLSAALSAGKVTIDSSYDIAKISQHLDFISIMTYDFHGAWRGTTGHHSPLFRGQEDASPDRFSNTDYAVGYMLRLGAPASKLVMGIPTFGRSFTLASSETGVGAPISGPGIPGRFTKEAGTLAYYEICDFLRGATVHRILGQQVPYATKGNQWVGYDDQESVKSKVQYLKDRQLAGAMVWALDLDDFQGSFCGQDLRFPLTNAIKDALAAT

Substance | glycan array binding signal (z-score)
Avaren (Actinomycete K97) | -0.134
PILRb (Mus musculus), Q2YSF2 | -0.235
PILRa (Mus musculus), Q2YSF3 | -0.097

tested on: Fuc(a1-2)[Gal(a1-3)]Gal(b1-4)[Fuc(a1-3)]GlcNAc(b1-3)GalNAc; test: as above; conditions: glycan notation: IUPAC condensed, linker removed
Method in brief: as §1

Substance | glycan array binding signal (z-score)
CHI3L1 (Homo sapiens), P36222 | -0.1
PILRb (Mus musculus), Q2YSF2 | 3.94
Neurocan (Homo sapiens), O14594 | 0.513
PILRa (Mus musculus), Q2YSF3 | 0.044
